Screens from PubChem BioAssay.
Shown are actives, neighbours in structure and some others; about 1.9% of the full set was active somewhere.
LANA-H2B inh: blocks KSHV LANA binding to histone H2A/H2B; AID 2629; 320,000 tested, 0.6% active; inhibition, % (no concentration beside the values); Q9QR71; cell-free LANA-H2A/H2B peptide, fluorescence polarization; in the data active means inhibition mostly above about 10%, no sharp cut-off; inactive means mostly below about 6.7%
CR mimetic SO: yeast age-related superoxide inhibition as caloric restriction mimetic; S. cerevisiae aged cells, superoxide DHE fluorescence; stronger effect = lower value; superoxide response (% of plate mean), % at 10 µM; 330,000 tested, 0.18% active; AID 2690;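 active means superoxide response under a set limit, about three screen SD below normal, cut at about 65% in these data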;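 further: yeast aged for seven days with compound at 30 °C before DHE staining; 100% = average MFI of all compound-treated wells on the plate with controls excluded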
MEX-5 binding: C. elegans MEX-5 TCR-2 RNA binding activity. activity score (negative = inhibition of binding), % at 10 µM. Q9XUB2. MEX-5/FITC-TCR2 RNA binding, fluorescence polarization; stronger effect = lower value. 300,000 tested, 0.38% active;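 active means inhibition past about -25% in most replicates, and total fluorescence under double the plate's negative control median, limit read from the data; inconclusive means replicates evenly split on the limit, or fluorescence at least double controls; inactive means too little inhibition in most replicates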;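 further: 0% = DMSO and -100% = 5 µM competing unlabeled TCR2 RNA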
MCL1 BIM primary: MCL1-BIM-BH3 interaction inhibition (human); Q07820; GST-MCL1 / FITC-Bim-BH3 fluorescence polarization; inhibition, % at 10.9 µM; 320,000 tested, 0.68% active; AID 2057;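 active means inhibition above the mean inhibition of all tested compounds plus 3 SD, set per campaign, cut at about 40% in these data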;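 further: 0% = DMSO wells and 100% = unlabeled Bim-BH3 peptide control; higher means more loss of mP so more displacement of Bim peptide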
GLD-1 RNA inh: GLD-1-TGE RNA interaction inhibition (C. elegans); purified GLD-1 + fluorescein TGE RNA, fluorescence polarization; inhibition, % at 5.96 µM; 320,000 tested, 0.44% active;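 active means percent inhibition above a per-plate cutoff, the plate mean of test compounds plus 3 SD, cut at about 30% in these data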;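 further: 0% = DMSO wells with GLD-1 and probe and 100% = wells lacking GLD-1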
Bcl-xL primary: inhibitors of human Bcl-xL | Q07817 | GST-Bcl-xL / FITC-Bim BH3 peptide fluorescence polarization | inhibition, % at 10.9 µM | 320,000 tested, 0.7% active;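 active means inhibition above the mean of all tested compounds plus 3 SD, cutoff set per campaign, cut at about 30% in these data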;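 further: 0% = DMSO wells and 100% = unlabeled Bim-BH3 peptide competitor; inhibitors lower millipolarization by displacing the labeled peptide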
Target sequence (Q07817 whole entry, looked up): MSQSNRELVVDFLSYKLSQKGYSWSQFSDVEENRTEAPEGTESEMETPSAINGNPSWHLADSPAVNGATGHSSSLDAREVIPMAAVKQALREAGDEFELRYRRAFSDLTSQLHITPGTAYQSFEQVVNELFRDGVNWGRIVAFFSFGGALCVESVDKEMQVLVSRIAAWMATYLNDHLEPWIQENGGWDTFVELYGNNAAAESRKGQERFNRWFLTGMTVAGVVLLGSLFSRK
* marks the source's active call; other numbers are inactive results; ? = inconclusive; nt = no result shown; + = active, no number.

SMILES | LANA-H2B inh | CR mimetic SO | MEX-5 binding | MCL1 BIM primary | GLD-1 RNA inh | Bcl-xL primary
COc1ccc(NC(=O)NS(=O)(=O)c2ccc(C)cc2)cn1 | 67.9* | 110.4 | -49.8* | nt | nt | nt
CC(C)NC(=O)N(C)C[C@H]1Oc2ccc(NS(=O)(=O)c3ccccc3)cc2C(=O)N([C@H](C)CO)C[C@@H]1C | -4.2 | 100.2 | nt | nt | 2.2 | nt
CN(C)S(=O)(=O)c1ccc(Cl)c(NC(=O)CNC2(C)CCS(=O)(=O)C2)c1 (stereo unspecified) | -3.3 | 127.3 | nt | nt | 6.5 | nt
O=C(O)COc1ccccc1C=NNC(=O)c1ccccc1NS(=O)(=O)c1cccs1 | 5.4 | 112.0 | nt | nt | 8.8 | nt
O=C(NCc1ccc(OC(F)(F)F)cc1)c1cccc2c1C(=O)c1ccc(N3CCC(Cc4ccccc4)CC3)cc1S2(=O)=O | -9.4 | 107.3 | nt | nt | 121.5* | nt
O=S(=O)(c1ccccc1F)N1CCN(CCOc2ccccc2)CC1 | 3.0 | 105.9 | nt | -4.8 | 5.6 | -4.2
Cn1nc(C(=O)OCC(=O)Nc2ccc(C(N)=O)cc2)c2ccccc2c1=O | 0.4 | 101.0 | nt | nt | -2.1 | nt
O=C(Cc1ccc2c(c1)CCCC2)Nc1ccccc1Br | 4.0 | 91.0 | 0.6 | 12.7 | -3.3 | 8.9
COC(=O)[C@]1(CC(C)C)N[C@H](c2ccc(-c3cccc(Cl)c3)cc2)[C@@H]2C(=O)N(C)C(=O)[C@@H]21 | 3.0 | 113.6 | 1.2 | -4.1 | 1.7 | 1.2
CC1(C)OC2CC3C4CC(F)C5=CC(=O)C=CC5(C)C4(F)C(O)CC3(C)C2(C(=O)CO)O1 (stereo unspecified) | -2.4 | 99.1 | 0.4 | 52.9* | 12.3 | 56.9*
CCCC(=O)Nc1nn(CCC)c2nc3ccccc3cc12 | 15.0* | 112.5 | 0.9 | -11.1 | -0.2 | -0.1
Oc1ccccc1N1CCN(C(=S)Nc2ccc(SC(F)F)cc2)CC1 | 23.1* | 109.3 | -1.0 | 3.5 | -2.9 | 2.1
COc1ccccc1CNC(=O)CSc1nc2nc(C)cc(C)n2n1 | 49.9* | 99.8 | -1.9 | 4.1 | 0.3 | -2.1
COc1ccc(NC(=O)c2cc(S(=O)(=O)N3CCCC3)ccc2C)cn1 | 3.1 | 92.0 | nt | 41.9* | 29.0 | 34.7*
Cc1ccc2c(c1)N(C(C)C(=O)NCc1cccs1)C(=O)CO2 (stereo unspecified) | 19.6* | 84.2 | 2.0 | 4.3 | -3.4 | 2.1
CCCN=C1N/C(=C\c2ccco2)C(=O)N1c1ccccc1 | 8.7 | 104.8 | -1.5 | 10.8 | 19.8 | 8.9
Cc1ccc(NC(=S)N2CCCC(CO)C2)c(C)c1 (stereo unspecified) | 29.5* | 91.1 | -0.2 | 11.4 | 3.9 | -1.5
CCN(CCCCN1C(=O)c2ccccc2C1=O)c1ccc2c(c1)C(=O)N(C)C2=O | 1.1 | 91.7 | -15.1 | 48.7* | 6.3 | 38.3*
Cc1nnc(SCC(=O)c2cc(C)n(-c3ccc4c(c3)OCO4)c2C)s1 | 27.4* | 110.1 | 1.3 | 1.1 | 8.3 | 1.5
O=C(O)/C(=C\c1cccc(OCc2ccccc2)c1)c1ccc(F)cc1 | 10.5* | 111.5 | -0.3 | 4.5 | -2.2 | 3.6
CCOC(=O)COc1ccc(S(=O)(=O)NC2CC2)cc1 | 5.8 | 58.4* | -0.5 | 6.1 | 5.4 | 4.0
COC(=O)c1ccc2c(c1)C(C)(C)C(/C=C/c1ccccc1O)=[N+]2C | -20.3 | 121.0 | ? | -40.5 | 39.7* | -4.7
COc1cc2ccccc2cc1C(=O)Nc1nccs1 | 20.2* | 101.1 | 0.4 | 15.0 | 26.8 | 17.3
O=C(O)CC1S/C(=N/N=C/c2ccccn2)NC1=O (stereo unspecified) | 23.6* | 106.2 | -7.2 | 5.7 | 3.6 | 0.1
Cc1cc(/C=N/NC(=O)C(O)(c2ccccc2)c2ccccc2)c(C)n1-c1cccc(C(=O)O)c1 | -1.0 | 101.8 | -0.5 | 14.9 | 0.3 | 13.2
SMILES | LANA-H2B inh | CR mimetic SO | MEX-5 binding | MCL1 BIM primary | GLD-1 RNA inh | Bcl-xL primary
Cc1ccc(/C=N/NC(=O)c2cc3c(s2)CCCC3)o1 | 1.5 | 112.4 | nt | 8.1 | -1.4 | 9.5
Cc1ccc[n+](-c2nc3ccccc3nc2C(=C=[N-])C#N)c1 | -2.5 | 110.5 | 0.6 | -0.7 | -21.6 | 6.3
CN(C)C(=O)CCc1ccc2c3c([nH]c2c1)[C@]1(CCc2ccccc2)[C@@H](C(=O)N2CCCCC2)C[C@H](CC(=O)NCCCn2ccnc2)C(=O)N1CC3 | nt | 108.8 | nt | nt | nt | nt
COc1ccc(C(=O)N2CCN(c3ccc(C(C)=O)cc3)CC2)cc1S(=O)(=O)N1CCCC1 | 0.0 | 96.4 | nt | nt | 0.7 | nt
Cc1csc2nc(O)c(C(=O)NC3CCCCC3C)c(=O)n12 (stereo unspecified) | -0.7 | 101.8 | -3.4 | 2.9 | 3.0 | 3.4
CCCc1c(C(=O)NNc2ccccc2OC)cnn1-c1ccccc1 | 17.8* | 110.7 | -0.2 | 1.3 | 1.8 | 0.5
